PLAP act = activates human placental alkaline phosphatase; P05187; purified PLAP enzyme, luminescent substrate read-out; active compounds read high; activation fold at 20 µM; hit rate 1.2% among 96,000; AID 696; in the data active = activation fold above about 2
PostGolgi ctrl = inhibits growth of the yeast control strain; AID 738; inhibition, % at 10 µM; hit rate 5% among 98,000; efflux-deficient yeast background strain, growth absorbance A615, 16 h
DAT uptake mod = changed human dopamine transporter uptake under cocaine IC80; Q01959; LLC-PK1 hDAT cells, [14C]-dopamine uptake with cocaine IC80; actives deviate in either direction; B-score at 10 µM; hit rate 1.3% among 110,000; AID 449768;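 active = Z score or B-score, a plate-position-corrected score, falls beyond the plate's 99.7% confidence bounds, in either direction; inactive = both scores lie inside the 99.7% bounds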;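 also: scored against the spread of the other compound wells on the same plate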
Target sequence (Q01959 whole entry, looked up): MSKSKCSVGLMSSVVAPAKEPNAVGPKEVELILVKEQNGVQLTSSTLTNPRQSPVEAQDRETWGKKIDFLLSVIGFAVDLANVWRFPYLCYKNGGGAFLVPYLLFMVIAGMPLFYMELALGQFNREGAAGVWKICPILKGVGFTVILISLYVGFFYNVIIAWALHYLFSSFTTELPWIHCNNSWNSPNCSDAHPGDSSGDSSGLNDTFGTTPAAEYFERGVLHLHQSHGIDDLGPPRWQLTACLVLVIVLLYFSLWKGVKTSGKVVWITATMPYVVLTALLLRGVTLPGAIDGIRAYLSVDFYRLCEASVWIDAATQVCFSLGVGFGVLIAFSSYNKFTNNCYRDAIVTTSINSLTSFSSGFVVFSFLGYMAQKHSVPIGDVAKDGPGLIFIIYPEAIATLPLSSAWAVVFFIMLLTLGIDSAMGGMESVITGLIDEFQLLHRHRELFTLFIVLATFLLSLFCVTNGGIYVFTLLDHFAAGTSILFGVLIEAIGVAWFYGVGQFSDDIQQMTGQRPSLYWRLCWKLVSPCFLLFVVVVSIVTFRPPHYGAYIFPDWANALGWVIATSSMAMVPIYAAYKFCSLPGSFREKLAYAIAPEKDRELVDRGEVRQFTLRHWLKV
Cav3 T inh = human Cav3.2 channel inhibition, primary screen. hit rate 4% among 100,000. Cav3.2-expressing cells, Fluo-4 calcium fluorescence FDSS; active compounds read low. AID 449739. B-score at 10 µM;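 active = single-dose well whose peak fluorescence ratio is a statistical outlier from its plate by either plate-standardised score or position-corrected B-score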
PostGolgi yeast = growth inhibition of a yeast mutant, post-Golgi transport screen. hit rate 0.9% among 98,000. inhibition, % at 10 µM. post-Golgi transport phenotypic cell assay;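 also: yeast cells grown in 1536-well plates; yeast grown about 18 h at 30C before absorbance read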
An asterisk follows results filed as active; . = no result shown. An excerpt weighted towards active compounds, which were near 9.6% of everything screened. Rule as the data show it, unless noted: active = inhibition above about 30%; inactive = the rest.

SMILES	PLAP act	PostGolgi ctrl	DAT uptake mod	Cav3 T inh	PostGolgi yeast
COc1ccc(C(=O)Nc2cccc(-c3cnc4ccccc4n3)c2)cc1	1.1	3.3	1.23	-0.456	-2.5
CCNC(=O)c1c(NC(C)=O)sc2c1CCCC2	1.2	3.4	-1.29	1.5	-0.9
CCCn1ncc(OC)c(Cl)c1=O	1	0.4	1.17	0.232	3.1
Fc1cccc(Cl)c1CSc1nnc(COc2cccc3cccnc23)o1	1.1	61.9*	2	-2.82	4.0
Cc1cc(NC(=O)NC(=O)c2cccc(OC(F)(F)C(F)F)c2)n[nH]1	1.1	33.4*	0.92	0.889	-11.1
COc1ccc(C(CC(=O)NCc2ccco2)c2ccc(F)cc2)cc1 (stereo not given)	0.8	23.0	1	-3.01	1.7
COc1ccc(N2C(=O)CC(S/C(N)=N/N=C(\C)c3cccs3)C2=O)cc1 (stereo not given)	1	11.0	-0.553	-3.68	-4.1
CC1(C(=O)N2CC3(CC(c4cccc(NC(=O)CC(c5ccccc5)c5ccccc5)c4)=NO3)C[C@@H]2C(N)=O)CC1 (stereo not given in full)	.	.	-0.0441	-0.0107	.
Cc1ccc(-c2nn(-c3cc(Cl)ccc3[N+](=O)[O-])c(=O)c3ccccc23)cc1	1	37.0*	-0.741	-1.04	-0.7
O=C(Cc1cccs1)N(Cc1cccs1)C1(C(=O)NC2CCCC2)CCCCC1	1.8	17.9	-1.54	-8.37*	-6.5
Cn1c(SCc2cnc(-c3ccccc3)s2)nnc1C1COc2ccccc2O1 (stereo not given)	1	13.2	0.527	-4.91*	1.1
CCc1cc2ccc(C)cc2nc1SCC(=O)N1CCN(C(=O)c2ccco2)CC1	1.7	9.9	0.29	-5.1*	1.9
Cc1ccccc1NC(=O)/C(=C/c1ccccc1)c1ccccc1	0.9	31.4*	1.07	-4.78*	-2.9
O=C(Nc1ccccc1C(=O)OCC(=O)N1CCc2ccccc2C1)c1ccco1	1.2	32.4*	0.94	-1.58	1.4
CN1CCN(C(=O)c2ccc(COc3ccc(Cl)cc3Cl)cc2)CC1	1.6	5.8	0.512	0.169	-7.7
C=CCn1cc(C(=O)NCc2ccco2)c(=O)c2cc(S(=O)(=O)N3CCCCCC3)ccc21	1.5	3.2	3.26*	-4.86*	-7.5
CC(C)CN(CCC(=O)O)CC(C)C	0.9	-5.0	0.00354	2.1	3.2
CCOC(=O)CN1C(=O)C(O)(CC(=O)c2ccco2)c2ccccc21 (stereo not given)	1	-3.7	-0.0668	0.52	0.0
COc1cc(C2/C(=C(/O)c3ccc(F)cc3)C(=O)C(=O)N2CCCC(=O)O)ccc1O (stereo not given)	1	-4.7	0.00443	0.0254	10.8
O=C(Nc1nc(-c2cccs2)cs1)c1ccc(Cl)s1	.	20.8	0.158	-4.11*	31.5*
CC(CCc1ccccc1)NC(=O)CN1CCN(Cc2ccccc2)C1=O (stereo not given)	1	33.0*	-0.0172	0.13	0.2
O=C(Nc1ccccc1Oc1ccccc1)c1ccc(Br)o1	1	50.7*	-0.429	-1.25	2.7
N#Cc1nc(Cc2ccccc2)oc1N1CCC(C(N)=O)CC1	0.9	-5.8	-0.597	-0.811	6.4
Cc1ccc(CSc2nnc(-c3ccccc3N)c(=O)[nH]2)cc1	1.3	15.1	0.398	0.167	1.5
CN(C)c1oc(-c2ccco2)nc1C#N	0.8	11.2	-0.14	-1.23	-2.9
SMILES	PLAP act	PostGolgi ctrl	DAT uptake mod	Cav3 T inh	PostGolgi yeast
CCOC(=O)c1cnc(-n2nc(C)cc2C)nc1NCCO	1	1.2	0.944	-0.488	13.9
CCn1c(=O)c(C(=O)Nc2nc3ccccc3[nH]2)c(O)c2ccccc21	1	98.2*	-0.124	0.0301	104.1*
COC(=O)CSc1ccccc1C(=O)OC	1	15.4	0.0173	0.121	7.5
CSc1nnc(-c2sccc2OCc2ccccc2)n1C	0.9	18.1	-0.0979	0.97	-0.8
O=C(CN(C(=O)CSc1nc2ccccc2o1)c1ccccc1)NC1CCCCC1	0.9	10.9	0.437	-2.95*	3.5
CC(Oc1ccccc1Cl)C(=O)N(Cc1ccco1)C1CCS(=O)(=O)C1 (stereo not given)	0.9	4.9	-1.28	0.495	-2.5
COc1ccc(S(=O)(=O)NC(CC(=O)NCc2ccco2)C(C)C)cc1 (stereo not given)	1.2	37.9*	0.743	.	-0.2
CC(C)n1c(C(=O)OCC(=O)NCc2ccc3c(c2)OCO3)cc2sccc21	1	37.4*	1.27	-3.26*	-0.2
CCN(Cc1ccccc1)C(c1cccc(C#N)c1)c1nnnn1C(C)(C)C (stereo not given)	1.5	14.9	0.414	-2.24	-8.5
Cc1ccc(-n2c(Cc3ccccc3)nnc2SCC(=O)NNC(=O)Cc2ccccc2)cc1	2.8*	-9.3	1	-5.72*	-0.2
